Measurements published in PubChem BioAssay AID1159580 (chemical genetic matrix, 2015).
Where “and” joins values, the source holds several entries; their conditions need not be identical. Identical values can stand only once. Among all 5,500 compounds or so, about 2,000 (36%) were called active. About 18% were inconclusive and are not listed. No stated cut-off is given here; in the data, active means normalized growth mostly below about 0.91 (no sharp cut-off); inconclusive means no clear call, values can overlap the other calls; inactive means mostly above about 0.92. This is one part of the list.

Assay: chemical genetic growth profiling, strain panel (AID 1159580);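 further: tested at 20 µM; growth read once vehicle control cultures reached saturation at 30 °C; 1 = growth at the plate median or of vehicle wells; lower values mean less growth of the strain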
Conditions: S. cerevisiae deletion strains, growth OD

Measured: normalized growth

COc1ccc2c3c1O[C@H]1C[C@@H](O)C=C[C@@]31CCN(C)C2
inactive: locus YAL013W, strain DEP1, hits give low values 1.01 | locus YAL021C, strain ccr4, hits give low values 1.02 | locus YAL026C, strain drs2, hits give low values 0.993 | locus YAL030W, strain snc1, hits give low values 0.984 | locus YBL061C, strain skt5, hits give low values 0.994 | locus YBR009C, strain hhf1, hits give low values 1.01 | locus YBR021W, strain FUR4, hits give low values 0.999 | locus YBR023C, strain chs3, hits give low values 0.992 | locus YBR171W, strain sec66, hits give low values 1.01 | locus YBR229C, strain ROT2, hits give low values 1 | locus YBR231C, strain swc5, hits give low values 0.984 | locus YBR279W, strain paf1, hits give low values 0.992 | locus YCL011C, strain gbp2, hits give low values 0.998 | locus YCL016C, strain dcc1, hits give low values 0.999 | locus YCL029C, strain bik1, hits give low values 1.02 | locus YCL061C, strain MRC1, hits give low values 1.02 | locus YCL069W, strain vba3, hits give low values 1 | locus YCR088W, strain abp1, hits give low values 1 | locus YDL005C, strain med2, hits give low values 0.995 | locus YDL035C, strain GPR1, hits give low values 1.01 | locus YDL040C, strain nat1, hits give low values 1 | locus YDL074C, strain BRE1, hits give low values 1 | locus YDL101C, strain DUN1, hits give low values 0.996 | locus YDL134C, strain PPH21, hits give low values 1.01 | locus YDL185W, strain tfp1, hits give low values 1.02 | locus YDL192W, strain arf1, hits give low values 1.01 | locus YDR001C, strain nth1, hits give low values 0.998 | locus YDR069C, strain doa4, hits give low values 0.997 | locus YDR101C, strain arx1, hits give low values 1.01 | locus YDR137W, strain rgp1, hits give low values 1.03 | locus YDR150W, strain NUM1, hits give low values 1.01 | locus YDR159W, strain sac3, hits give low values 0.935 | locus YDR162C, strain NBP2, hits give low values 0.97 | locus YDR195W, strain ref2 0.946 | locus YDR297W, strain sur2, hits give low values 1.01 | locus YDR318W, strain mcm21, hits give low values 1.05 | locus YDR334W, strain swr1, hits give low values 0.994 | locus YDR335W, strain msn5, hits give low values 1.02 | locus YDR388W, hits give low values 1.01 | locus YDR392W, strain spt3, hits give low values 1.05 | locus YDR502C, strain sam2, hits give low values 1.01 | locus YEL003W, strain gim4, hits give low values 0.985 | locus YEL037C, strain rad23, hits give low values 1 | locus YEL061C, strain CIN8 (second series), hits give low values 1.01 | locus YEL061C, strain CIN8, hits give low values 1.01 | locus YER015W, strain faa2, hits give low values 0.993 | locus YER016W, strain bim1, hits give low values 1.01 | locus YER110C, hits give low values 1.02 | locus YER111C, strain swi4, hits give low values 0.997 | locus YER155C, strain BEM2 (second series), hits give low values 1.01 | locus YER155C, strain BEM2, hits give low values 0.998 | locus YER167W, strain BCK2, hits give low values 1.03 | locus YFR010W, strain ubp6, hits give low values 0.986 | locus YGL078C, strain dbp3, hits give low values 0.992 | locus YGL086W, strain mad1, hits give low values 1.04 | locus YGL167C, strain pmr1, hits give low values 0.997 | locus YGL173C, strain kem1, hits give low values 0.997 | locus YGL227W, strain vid30, hits give low values 0.997 | locus YGL240W, strain doc1, hits give low values 0.999 | locus YGL248W, strain PDE1, hits give low values 1.01 | locus YGL253W, strain hxk2, hits give low values 1.01 | locus YGR078C, strain PAC10, hits give low values 0.981 | locus YGR135W, strain pre9, hits give low values 1 | locus YGR229C, strain SMI1, hits give low values 0.981 | locus YGR252W, strain gcn5, hits give low values 1.08 | locus YHR013C, strain ard1, hits give low values 1.01 | locus YHR027C, strain rpn1, hits give low values 1 | locus YHR030C, strain SLT2, hits give low values 1.01 and 0.985 | locus YHR079C, strain IRE1 (second series), hits give low values 1.02 | locus YHR079C, strain IRE1, hits give low values 0.989 | locus YHR094C, strain hxt1, hits give low values 1.01 | locus YHR129C, strain ARP1, hits give low values 1.01 | locus YHR142W, strain chs7, hits give low values 0.982 | locus YHR200W, strain rpn10, hits give low values 1.02 | locus YIL066C, strain RNR3, hits give low values 1.01 | locus YIL073C, strain SPO22, hits give low values 1.04 | locus YIL125W, strain kgd1, hits give low values 1.01 | locus YIR030C, strain dcg1, hits give low values 1.02 | locus YJL092W, strain hpr5, hits give low values 1 | locus YJL095W, strain BCK1 (second series), hits give low values 1.01 | locus YJL095W, strain BCK1, hits give low values 1.01 and 0.995 | locus YJL115W, strain asf1, hits give low values 1.01 | locus YJL129C, strain trk1, hits give low values 0.983 | locus YJL134W, strain LCB3, hits give low values 1.01 | locus YJL154C, strain vps35, hits give low values 1.01 | locus YJL164C, strain tpk1, hits give low values 1 | locus YJL166W, strain qcr8, hits give low values 1.01 | locus YJL168C, strain set2, hits give low values 1.01 | locus YJL187C, strain SWE1 (second series), hits give low values 1 | locus YJR043C, strain POL32, hits give low values 1.03 | locus YJR066W, strain TOR1, hits give low values 0.935
